Results on 18 sequences are retold here after publication PMC11006913.

Holding throughout (assay): PBM; 200 nM protein, PBS
Common to all, as to conditions: dsDNA, one strand shown

For assay [1], the target named is HOXA2 (Homo sapiens, UniProt O43364 129-215, R185T).
The target in assay [2] is HOXA2 (Homo sapiens, UniProt O43364 129-215, R185K).
Assay [3] deals with VAX1 (Homo sapiens, UniProt Q5SQQ9 86-172).
In assay [4] the target is VAX1 (Homo sapiens, UniProt Q5SQQ9 86-172, T142I).
The target of assay [5] is HOXA2 (Homo sapiens, UniProt O43364 129-215, Y150S).
Chain of HOXA2 (Homo sapiens, UniProt O43364 129-215, Y150S) (O43364 129-215 Y150S): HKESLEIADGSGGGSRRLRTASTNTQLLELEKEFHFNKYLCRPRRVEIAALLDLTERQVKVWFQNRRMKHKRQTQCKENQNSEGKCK
The target of assay [6] is HOXA2 (Homo sapiens, UniProt O43364 129-215).
Chain of HOXA2 (Homo sapiens, UniProt O43364 129-215) (O43364 129-215): as the sequence (O43364 129-215 Y150S) above, with S22Y counted along it
Assay [7] concerns the target VAX1 (Homo sapiens, UniProt Q5SQQ9 86-172, K157R).
In the next assay the target is ALX1 (Homo sapiens, UniProt Q15699 118-204, L144R).
Chain of ALX1 (Q15699 118-204 L144R): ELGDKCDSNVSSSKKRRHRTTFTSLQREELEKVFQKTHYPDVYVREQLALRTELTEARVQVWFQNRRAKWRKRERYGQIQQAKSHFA
The target of another assay is HOXA4 (Homo sapiens, UniProt Q00056 201-287, W262F).
Chain of HOXA4 (Q00056 201-287 W262F): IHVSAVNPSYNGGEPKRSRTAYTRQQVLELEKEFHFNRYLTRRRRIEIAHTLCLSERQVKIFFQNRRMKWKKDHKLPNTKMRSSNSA
Assay [8] deals with NKX3-2 (Homo sapiens, UniProt P78367 192-278, P234S).
Chain of NKX3-2 (Homo sapiens, UniProt P78367 192-278, P234S) (P78367 192-278 P234S): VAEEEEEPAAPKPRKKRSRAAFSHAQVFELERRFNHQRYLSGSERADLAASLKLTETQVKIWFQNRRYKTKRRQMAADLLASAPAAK
Assay [9] has as its target NKX3-2 (Homo sapiens, UniProt P78367 192-278).

Chain of VAX1 (Homo sapiens, UniProt Q5SQQ9 86-172) (Q5SQQ9 86-172): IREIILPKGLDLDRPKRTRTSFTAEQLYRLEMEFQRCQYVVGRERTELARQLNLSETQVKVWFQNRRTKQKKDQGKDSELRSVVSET
Chain of VAX1 (Homo sapiens, UniProt Q5SQQ9 86-172, K157R) (Q5SQQ9 86-172 K157R): as the sequence (Q5SQQ9 86-172) above, with K72R counted along it
Chain of VAX1 (Homo sapiens, UniProt Q5SQQ9 86-172, T142I) (Q5SQQ9 86-172 T142I): as the sequence (Q5SQQ9 86-172) above, with T57I counted along it
Chain of HOXA2 (Homo sapiens, UniProt O43364 129-215, R185T) (O43364 129-215 R185T): as the sequence (O43364 129-215 Y150S) above, with S22Y, R57T counted along it
Chain of HOXA2 (Homo sapiens, UniProt O43364 129-215, R185K) (O43364 129-215 R185K): as the sequence (O43364 129-215 Y150S) above, with S22Y, R57K counted along it
Chain of NKX3-2 (Homo sapiens, UniProt P78367 192-278) (P78367 192-278): as the sequence (P78367 192-278 P234S) above, with S43P counted along it

On to GGGAGCCC, for which the binding signal with HOXA2 [1] was 7.4 upbm affinity estimate (log intensity, higher = more binding, comparable within an allelic series); with HOXA2 [2] it was 10.3 upbm affinity estimate (log intensity, higher = more binding, comparable within an allelic series); with VAX1 [3] it was 7.23 upbm affinity estimate (log intensity, higher = more binding, comparable within an allelic series); with VAX1 [4], 7.09 upbm affinity estimate (log intensity, higher = more binding, comparable within an allelic series); in the assay with HOXA2 [5], 10.5 upbm affinity estimate (log intensity, higher = more binding, comparable within an allelic series); with HOXA2 [6], 7.35 upbm affinity estimate (log intensity, higher = more binding, comparable within an allelic series). In addition, in the assay with VAX1 [7], the binding signal is 7.13 upbm affinity estimate (log intensity, higher = more binding, comparable within an allelic series).
Take CCCCCTCC: the binding signal with HOXA2 [1] is 6.95 upbm affinity estimate (log intensity, higher = more binding, comparable within an allelic series); with HOXA2 [2], 9.98 upbm affinity estimate (log intensity, higher = more binding, comparable within an allelic series); with HOXA2 [5], 10.1 upbm affinity estimate (log intensity, higher = more binding, comparable within an allelic series); with HOXA2 [6], 6.89 upbm affinity estimate (log intensity, higher = more binding, comparable within an allelic series).
CTACGCCC: the binding signal with HOXA2 [1] is 7.29 upbm affinity estimate (log intensity, higher = more binding, comparable within an allelic series); in the assay with HOXA2 [2] it was 10.3 upbm affinity estimate (log intensity, higher = more binding, comparable within an allelic series); with HOXA2 [5], 10.5 upbm affinity estimate (log intensity, higher = more binding, comparable within an allelic series); with HOXA2 [6], 7.38 upbm affinity estimate (log intensity, higher = more binding, comparable within an allelic series).
As to TCATTAGA, the binding signal was 12.1 upbm affinity estimate (log intensity, higher = more binding, comparable within an allelic series) with HOXA2 [1]; 13 upbm affinity estimate (log intensity, higher = more binding, comparable within an allelic series) in the assay with HOXA2 [2]; 12.8 upbm affinity estimate (log intensity, higher = more binding, comparable within an allelic series) with VAX1 [3]; 12.5 upbm affinity estimate (log intensity, higher = more binding, comparable within an allelic series) in the assay with VAX1 [4]; 10.6 upbm affinity estimate (log intensity, higher = more binding, comparable within an allelic series) with HOXA2 [5]; 12.1 upbm affinity estimate (log intensity, higher = more binding, comparable within an allelic series) in the assay with HOXA2 [6]. In the assay with VAX1 [7], the binding signal is 12.5 upbm affinity estimate (log intensity, higher = more binding, comparable within an allelic series).
On to CAATCACA, for which the binding signal is 9.53 upbm affinity estimate (log intensity, higher = more binding, comparable within an allelic series) in the assay with HOXA2 [1]; 11.8 upbm affinity estimate (log intensity, higher = more binding, comparable within an allelic series) with HOXA2 [2]; 10.8 upbm affinity estimate (log intensity, higher = more binding, comparable within an allelic series) with HOXA2 [5]; 9.4 upbm affinity estimate (log intensity, higher = more binding, comparable within an allelic series) with HOXA2 [6].
Consider CGATTACA, for which the binding signal was 10.3 upbm affinity estimate (log intensity, higher = more binding, comparable within an allelic series) with HOXA2 [1]; 12 upbm affinity estimate (log intensity, higher = more binding, comparable within an allelic series) in the assay with HOXA2 [2]; 10.7 upbm affinity estimate (log intensity, higher = more binding, comparable within an allelic series) in the assay with HOXA2 [5]; 9.9 upbm affinity estimate (log intensity, higher = more binding, comparable within an allelic series) in the assay with HOXA2 [6].
On to GGATATTA, for which the binding signal with HOXA2 [1] was 10.4 upbm affinity estimate (log intensity, higher = more binding, comparable within an allelic series); in the assay with HOXA2 [2], 12 upbm affinity estimate (log intensity, higher = more binding, comparable within an allelic series); in the assay with HOXA2 [5], 10.8 upbm affinity estimate (log intensity, higher = more binding, comparable within an allelic series); in the assay with HOXA2 [6], 10.6 upbm affinity estimate (log intensity, higher = more binding, comparable within an allelic series).
Turning to GTAATGAC, the binding signal with HOXA2 [1] is 12 upbm affinity estimate (log intensity, higher = more binding, comparable within an allelic series); with HOXA2 [2], 13.1 upbm affinity estimate (log intensity, higher = more binding, comparable within an allelic series); with VAX1 [4], 12.3 upbm affinity estimate (log intensity, higher = more binding, comparable within an allelic series); in the assay with HOXA2 [5], 10.8 upbm affinity estimate (log intensity, higher = more binding, comparable within an allelic series); with HOXA2 [6], 12.1 upbm affinity estimate (log intensity, higher = more binding, comparable within an allelic series).
AGTTAACG: the binding signal was 9.97 upbm affinity estimate (log intensity, higher = more binding, comparable within an allelic series) with HOXA2 [1]; 12.2 upbm affinity estimate (log intensity, higher = more binding, comparable within an allelic series) in the assay with HOXA2 [2]; 10.7 upbm affinity estimate (log intensity, higher = more binding, comparable within an allelic series) with HOXA2 [5]; 9.96 upbm affinity estimate (log intensity, higher = more binding, comparable within an allelic series) with HOXA2 [6].
On to CTGATTAA, for which the binding signal with HOXA2 [1] was 11.9 upbm affinity estimate (log intensity, higher = more binding, comparable within an allelic series); with HOXA2 [2] it was 12.9 upbm affinity estimate (log intensity, higher = more binding, comparable within an allelic series); with ALX1, 11.1 upbm affinity estimate (log intensity, higher = more binding, comparable within an allelic series); in the assay with HOXA2 [5] it was 10.8 upbm affinity estimate (log intensity, higher = more binding, comparable within an allelic series); with HOXA2 [6], 11.5 upbm affinity estimate (log intensity, higher = more binding, comparable within an allelic series).
Take CGTCATTA: the binding signal in the assay with HOXA2 [1] was 12.3 upbm affinity estimate (log intensity, higher = more binding, comparable within an allelic series); in the assay with HOXA2 [2] it was 13.2 upbm affinity estimate (log intensity, higher = more binding, comparable within an allelic series); in the assay with HOXA2 [5] it was 10.8 upbm affinity estimate (log intensity, higher = more binding, comparable within an allelic series); in the assay with HOXA4 it was 11.4 upbm affinity estimate (log intensity, higher = more binding, comparable within an allelic series); in the assay with HOXA2 [6], 12.3 upbm affinity estimate (log intensity, higher = more binding, comparable within an allelic series).
Take TACTTTAA: the binding signal is 9.67 upbm affinity estimate (log intensity, higher = more binding, comparable within an allelic series) in the assay with HOXA2 [1]; 11.6 upbm affinity estimate (log intensity, higher = more binding, comparable within an allelic series) in the assay with HOXA2 [2]; 10.8 upbm affinity estimate (log intensity, higher = more binding, comparable within an allelic series) with HOXA2 [5]; 9.6 upbm affinity estimate (log intensity, higher = more binding, comparable within an allelic series) with HOXA2 [6].
With AGAGCCCC, the binding signal with HOXA2 [1] was 7.28 upbm affinity estimate (log intensity, higher = more binding, comparable within an allelic series); with HOXA2 [2] it was 10.2 upbm affinity estimate (log intensity, higher = more binding, comparable within an allelic series); with HOXA2 [5], 10.3 upbm affinity estimate (log intensity, higher = more binding, comparable within an allelic series); with HOXA2 [6] it was 7.25 upbm affinity estimate (log intensity, higher = more binding, comparable within an allelic series).
Turning to AATCAGCT, the binding signal with HOXA2 [1] is 10.1 upbm affinity estimate (log intensity, higher = more binding, comparable within an allelic series); with HOXA2 [2], 11.9 upbm affinity estimate (log intensity, higher = more binding, comparable within an allelic series); in the assay with HOXA2 [5], 10.7 upbm affinity estimate (log intensity, higher = more binding, comparable within an allelic series); with HOXA2 [6], 9.77 upbm affinity estimate (log intensity, higher = more binding, comparable within an allelic series).
For the sequence AACCGGGC, the binding signal in the assay with HOXA2 [1] is 7.08 upbm affinity estimate (log intensity, higher = more binding, comparable within an allelic series); in the assay with HOXA2 [2] it was 10.3 upbm affinity estimate (log intensity, higher = more binding, comparable within an allelic series); with HOXA2 [5] it was 10.3 upbm affinity estimate (log intensity, higher = more binding, comparable within an allelic series); with NKX3-2 [8] it was 10.4 upbm affinity estimate (log intensity, higher = more binding, comparable within an allelic series); in the assay with HOXA2 [6], 7.35 upbm affinity estimate (log intensity, higher = more binding, comparable within an allelic series); in the assay with NKX3-2 [9], 10.4 upbm affinity estimate (log intensity, higher = more binding, comparable within an allelic series).
With CCTGCCAC, the binding signal with HOXA2 [1] was 7.29 upbm affinity estimate (log intensity, higher = more binding, comparable within an allelic series); with HOXA2 [2] it was 10.3 upbm affinity estimate (log intensity, higher = more binding, comparable within an allelic series); in the assay with HOXA2 [5] it was 10.6 upbm affinity estimate (log intensity, higher = more binding, comparable within an allelic series); in the assay with HOXA2 [6], 7.12 upbm affinity estimate (log intensity, higher = more binding, comparable within an allelic series).
AACCTAAT: the binding signal is 10.5 upbm affinity estimate (log intensity, higher = more binding, comparable within an allelic series) with HOXA2 [1]; 12.1 upbm affinity estimate (log intensity, higher = more binding, comparable within an allelic series) with HOXA2 [2]; 10.6 upbm affinity estimate (log intensity, higher = more binding, comparable within an allelic series) with HOXA2 [5]; 10.3 upbm affinity estimate (log intensity, higher = more binding, comparable within an allelic series) with HOXA2 [6].
Consider CTCATTAC, for which the binding signal with HOXA2 [1] was 12.5 upbm affinity estimate (log intensity, higher = more binding, comparable within an allelic series); in the assay with HOXA2 [2], 13.2 upbm affinity estimate (log intensity, higher = more binding, comparable within an allelic series); with VAX1 [3] it was 13 upbm affinity estimate (log intensity, higher = more binding, comparable within an allelic series); with VAX1 [4], 12.7 upbm affinity estimate (log intensity, higher = more binding, comparable within an allelic series); with HOXA2 [5], 10.8 upbm affinity estimate (log intensity, higher = more binding, comparable within an allelic series); in the assay with HOXA2 [6] it was 12.3 upbm affinity estimate (log intensity, higher = more binding, comparable within an allelic series). Further, the binding signal with VAX1 [7] was 12.8 upbm affinity estimate (log intensity, higher = more binding, comparable within an allelic series).
